The list is not random: actives were taken first. Their share in the collection is about 6.9%.
GRIN3A LBD mod = modulators (binders) of human NR3A ligand-binding domain; NR3A LBD differential scanning fluorimetry, Tm shift; 0% = protein alone, 100% = glycine-bound protein; Tm shift relative to glycine control, % at 25 µM; hit rate 2.5% among 340,000; AID 1259313;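 active means melting temperature shift of at least 10% of the positive control shift, at one fixed dose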
Mdm2 MdmX PPI = inhibitors of human Mdm2/MdmX interaction; hit rate 3% among 330,000; SaOS-2 split-luciferase Mdm2/MdmX complementation, luminescence; O15151+Q00987; inhibition, % at 8 µM;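 active means inhibition of at least 50% at 8 µM in the primary screen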
Beta apoptosis = blocks beta cell apoptosis. INS-1E cytokine-induced death, ATP luminescence, 48 h; percent of positive-control rescue, neutral wells zero. protection from apoptosis, % (concentration not given with the values). hit rate 0.8% among 300,000;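 active means Every replicate reaches about 75%, or at least half do and their mean reaches it too, limit read from the data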;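 further: 0% = cytokine-treated negative control wells and 100% = positive control rescue; higher means more ATP so stronger rescue from cytokine killing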
CSC inhib = cancer stem cell inhibition. cancer stem cell-like cells viability, luminescence. inhibition, % at 7.5 µM. hit rate 1.1% among 300,000; in the data active means inhibition above about 75%; tested in HMLE shEcad cells
MPTP inh = inhibitors of mitochondrial permeability transition pore; hit rate 1.4% among 360,000; isolated mouse mitochondria, Ca2+ swelling absorbance, 30 min; inhibition, % at 10 µM;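 active means inhibition of 50% or more, scaled per plate between neutral and stimulator controls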;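 further: 0% = DMSO wells given calcium and 100% = 1 mM EGTA wells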
SKKanGAS inh = SKKanGAS growth inhibition; S. pyogenes SKKanGAS, kanamycin growth, BacTiter-Glo, 6 h; inhibition, % at 7.5 µM; hit rate 1.3% among 300,000;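 active means mean replicate score, as percent of positive control median, at least 50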;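 further: strain carries kanamycin resistance gene driven by streptokinase promoter and grows in 40 µg/ml kanamycin; loss of luminescence reflects streptokinase promoter inhibition or plain growth inhibition; 0% = median of DMSO wells and 100% = positive control at its reference dose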
Numbers without * were called inactive.

How did Cc1cc(C)c2c(=O)n(CC(=O)NCCCN3CCOCC3)sc2n1 do in these assays?
GRIN3A LBD mod: 18.7*; Mdm2 MdmX PPI: -8.1; Beta apoptosis: -2.4; CSC inhib: -7.5; MPTP inh: -1.7; SKKanGAS inh: 1.5

How did O=C(NCc1ccco1)c1cccc(Nc2nc3ccc(Br)cc3[nH]2)c1 do in these assays?
GRIN3A LBD mod: 12.8*; Mdm2 MdmX PPI: 12.1; Beta apoptosis: 5.9; CSC inhib: 31.4; MPTP inh: 30.6; SKKanGAS inh: 21.8

Results for O=C1CCCN2N=C(SCC(=O)Nc3cccc(Cl)c3)SC2=N1 ?
GRIN3A LBD mod: -3.8; Mdm2 MdmX PPI: 9.1; Beta apoptosis: -2.7; MPTP inh: 16.8; SKKanGAS inh: 4.2

Results for COc1ccc(N(CC(=O)Nc2cc(Cl)ccc2C)S(=O)(=O)c2c(C)n[nH]c2C)cc1 ?
GRIN3A LBD mod: 0.2; Mdm2 MdmX PPI: 49.1; Beta apoptosis: 12.7; CSC inhib: 38.4; MPTP inh: 1.5; SKKanGAS inh: -1.4

Results for COc1ccc(NS(=O)(=O)c2ccc(C)c(C(=O)N3CC(C)OC(C)C3)c2)cc1 (stereo not drawn) ?
GRIN3A LBD mod: 11.5*; Mdm2 MdmX PPI: -19.6; Beta apoptosis: -4.0; CSC inhib: 13.6; MPTP inh: 0.9; SKKanGAS inh: -13.3

How did Cc1ccccc1NC1=NCC(c2ccc([N+](=O)[O-])cc2)S1 (stereo not drawn) do in these assays?
GRIN3A LBD mod: 0.6; Mdm2 MdmX PPI: 41.3; Beta apoptosis: -7.7; CSC inhib: 11.1; MPTP inh: -3.6; SKKanGAS inh: 16.5

Results for COc1cccc2cc(/C(=N/O)c3ccccc3)oc12 ?
GRIN3A LBD mod: 1.5; Mdm2 MdmX PPI: 5.8; Beta apoptosis: 2.9; CSC inhib: -10.7; MPTP inh: -0.7; SKKanGAS inh: -15.9

What do the screens show for `CC(=O)c1ccc(NC(=O)CCCN2C(=O)COc3ccc(C)cc32)cc1`?
GRIN3A LBD mod: -3.0; Mdm2 MdmX PPI: -11.0; Beta apoptosis: 1.7; CSC inhib: 1.0; MPTP inh: 0.3; SKKanGAS inh: -3.4

Results for Cc1ccc(C(C[N+](=O)[O-])n2nc(C)cc2C)cc1 (stereo not drawn) ?
GRIN3A LBD mod: 0.9; Mdm2 MdmX PPI: 30.1; Beta apoptosis: 9.7; CSC inhib: 100.7*; MPTP inh: 22.4; SKKanGAS inh: 21.6

How did COC(=O)c1sc2nc(CSc3ccc(Br)cc3)[nH]c(=O)c2c1C do in these assays?
GRIN3A LBD mod: 9.6; Mdm2 MdmX PPI: 6.0; Beta apoptosis: -12.2; CSC inhib: 19.3; MPTP inh: 10.8; SKKanGAS inh: 11.9

What do the screens show for `CCOc1ccc(NC(=O)c2sc3nc(C)nc(N4CCOCC4)c3c2C)cc1`?
GRIN3A LBD mod: 16.5*; Mdm2 MdmX PPI: 8.2; Beta apoptosis: 4.1; CSC inhib: 18.9; MPTP inh: -0.9; SKKanGAS inh: -0.7

Results for CC(C)NC(=O)Nc1cccc(Cl)c1 ?
GRIN3A LBD mod: -0.2; Mdm2 MdmX PPI: 13.9; Beta apoptosis: -6.5; CSC inhib: -16.1; MPTP inh: 1.5; SKKanGAS inh: 0.7

What do the screens show for `O=C(CSc1nc2ccc(NC(=O)c3ccccc3C(=O)O)cc2s1)Nc1ccc(F)c([N+](=O)[O-])c1`?
GRIN3A LBD mod: 18.3*; Mdm2 MdmX PPI: 14.4; Beta apoptosis: -2.5; MPTP inh: -1.0; SKKanGAS inh: 13.8

How did O=C(CC1Nc2ccccc2NC1=O)Nc1cc(Cl)cc(Cl)c1 (stereo not drawn) do in these assays?
GRIN3A LBD mod: 29.3*; Mdm2 MdmX PPI: 8.9; Beta apoptosis: 23.3; CSC inhib: -9.0; MPTP inh: 4.2; SKKanGAS inh: 24.6

Results for COc1ccc(-c2nnc(NC(=O)c3ccc([N+](=O)[O-])o3)o2)c(OC)c1 ?
GRIN3A LBD mod: 0.4; Mdm2 MdmX PPI: 11.4; Beta apoptosis: -1.1; CSC inhib: 51.5; MPTP inh: 0.2; SKKanGAS inh: 14.4

Results for CC(=O)c1cc2c(cc1NC(=O)CN1CCC(Cc3ccccc3)CC1)OCO2 ?
GRIN3A LBD mod: 0.7; Mdm2 MdmX PPI: 8.8; Beta apoptosis: 1.9; CSC inhib: -2.1; MPTP inh: 1.5; SKKanGAS inh: -5.6

What do the screens show for `COc1c2occc2c(OC)c2c(=O)cc(C(F)(F)F)oc12`?
GRIN3A LBD mod: 15.8*; Mdm2 MdmX PPI: 1.0; Beta apoptosis: -0.8; CSC inhib: -2.7; MPTP inh: -6.6; SKKanGAS inh: -2.3

How did O=C(Nc1cc([N+](=O)[O-])ccc1O)c1cccc(C(=O)Nc2cc([N+](=O)[O-])ccc2O)c1 do in these assays?
GRIN3A LBD mod: 24.7*; Beta apoptosis: -1.5; CSC inhib: -11.3; MPTP inh: 0.1; SKKanGAS inh: 20.4

Results for Cc1cccc(/C=c2\s/c(=C\C(=O)C(C)(C)C)[nH]c2=O)c1 ?
GRIN3A LBD mod: -5.3; Mdm2 MdmX PPI: 24.1; Beta apoptosis: 6.6; CSC inhib: 44.4; MPTP inh: 3.3; SKKanGAS inh: 76.9*

What do the screens show for `Cc1[nH]n(-c2ccccc2)c(=O)c1C(=O)c1ccc(Cl)cc1`?
GRIN3A LBD mod: 1.6; Mdm2 MdmX PPI: 19.0; Beta apoptosis: -2.0; CSC inhib: 24.7; MPTP inh: 1.9; SKKanGAS inh: 7.5

How did COc1ccc(CNCC(C)NCc2ccc(OC)c(OC)c2)cc1OC (stereo not drawn) do in these assays?
GRIN3A LBD mod: 0.9; Mdm2 MdmX PPI: 18.0; Beta apoptosis: -5.0; CSC inhib: -11.2; MPTP inh: 0.0; SKKanGAS inh: -2.2

How did Cc1ccc(-c2nnc(NC(=O)c3ccc([N+](=O)[O-])o3)o2)c(C)c1 do in these assays?
GRIN3A LBD mod: -3.9; Mdm2 MdmX PPI: 25.3; Beta apoptosis: -3.8; CSC inhib: -1.3; MPTP inh: -1.4; SKKanGAS inh: 69.5*

Results for O=C1N=c2ccccc2=C1c1sc(Nc2cccc(O)c2)nc1O ?
GRIN3A LBD mod: 25.2*; Mdm2 MdmX PPI: 11.9; Beta apoptosis: -7.5; CSC inhib: 2.2; MPTP inh: 1.9; SKKanGAS inh: 36.5

What do the screens show for `CCOc1ccccc1CNC(=O)CCNS(=O)(=O)c1ccc2[nH]c(=O)oc2c1`?
GRIN3A LBD mod: 0.1; Mdm2 MdmX PPI: 28.8; Beta apoptosis: -4.6; CSC inhib: -10.6; MPTP inh: -1.7; SKKanGAS inh: 0.0

How did Cc1ccc(-c2[nH]nc(N)c2N=Nc2ccccc2C)cc1 do in these assays?
GRIN3A LBD mod: 44.4*; Mdm2 MdmX PPI: 41.8; Beta apoptosis: -13.1; CSC inhib: 50.0; MPTP inh: 11.5; SKKanGAS inh: 74.5*

Results for CC(=O)NC(Cc1ccc(C)cc1)C(=O)NC1CCN(C(=O)NCc2ccccc2)CC1 (stereo not drawn) ?
GRIN3A LBD mod: 1.1; Mdm2 MdmX PPI: -7.8; MPTP inh: 1.0; SKKanGAS inh: 0.5

Results for COc1ccc2c(c1)c(CC(=O)Nc1cccc(S(N)(=O)=O)c1)c(C)n2C(=O)c1ccc(Cl)cc1 ?
GRIN3A LBD mod: 22.9*; Mdm2 MdmX PPI: 27.1; Beta apoptosis: 6.5; CSC inhib: 37.8; MPTP inh: 7.4; SKKanGAS inh: 85.6*

What do the screens show for `Cc1oc(/N=C/c2ccccc2)c(C#N)c1C`?
GRIN3A LBD mod: 2.8; Mdm2 MdmX PPI: 11.1; Beta apoptosis: 165.3*; CSC inhib: 99.3*; MPTP inh: -1.0; SKKanGAS inh: 1.7

What do the screens show for `Cn1ccnc1SCC(=O)c1cccc(C(F)(F)F)c1`?
GRIN3A LBD mod: -2.2; Mdm2 MdmX PPI: -3.6; Beta apoptosis: -2.6; CSC inhib: -13.1; MPTP inh: -1.7; SKKanGAS inh: 1.6
